In ChEMBL document CHEMBL3433997, “St. Jude Leishmania screening dataset” (2016) one finds inhibition data, which are given here for 15 molecules.

The assay deals with Solute carrier family 2, facilitated glucose transporter member 1 (Homo sapiens) (UniProt P11166). Briefly: ST_JUDE_LEISH: Cytotoxicity at 2uM final concentration against transgenic Leishmania Mexicana promastigotes LmGLUT1 that are glucose transport deficient and complemented with the human glucose transporter GLUT1. Activity is measured by DNA content using SYBR green in vitro. Type of assay: functional.
Sequence of Solute carrier family 2, facilitated glucose transporter member 1 (Homo sapiens) (P11166 whole entry): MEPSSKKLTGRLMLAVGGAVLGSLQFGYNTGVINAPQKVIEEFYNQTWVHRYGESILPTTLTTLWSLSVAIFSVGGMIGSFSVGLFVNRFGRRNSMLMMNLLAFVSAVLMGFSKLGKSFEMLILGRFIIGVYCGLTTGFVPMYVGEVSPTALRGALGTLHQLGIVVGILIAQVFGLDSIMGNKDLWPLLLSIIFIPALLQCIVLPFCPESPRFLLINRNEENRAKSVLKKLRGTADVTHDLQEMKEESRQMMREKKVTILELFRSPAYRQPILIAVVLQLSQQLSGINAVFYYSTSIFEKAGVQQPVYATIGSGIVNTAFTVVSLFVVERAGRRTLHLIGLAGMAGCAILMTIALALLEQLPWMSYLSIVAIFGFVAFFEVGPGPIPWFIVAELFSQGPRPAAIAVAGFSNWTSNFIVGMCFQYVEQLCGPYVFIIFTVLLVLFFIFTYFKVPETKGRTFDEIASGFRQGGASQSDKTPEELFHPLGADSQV
In general, inhibition refers to the drop in the measured response relative to a control, in per cent. Regarding `O=C(C=Cc1ccc(Cl)c(Cl)c1)NCCCCCN1CCC(CCCNS(=O)(=O)c2ccc(F)cc2)CC1`, the inhibition turned out to be 1.12%.
For `CN(C)CCC1CCCc2ccc(NC(=O)Nc3ccc(-c4ccncc4)c4ccccc34)cc21` (stereo not given) the value was 4.29%; for `O=C(Nc1ccc([N+](=O)[O-])cc1)Nc1cc(OCC(F)(F)F)cc(OCC(F)(F)F)c1`, 4.64%.
For `Cc1ccc(Nc2nccc(NCC(O)c3ccc(C(F)(F)F)cc3)n2)cc1` (stereo not given) the value was 10%; for `Cc1ccc2[nH]c(C)cc(=NN=CC=Cc3ccccc3)c2c1`, -0.92%.
In the case of `COc1ccc(C(=O)N2CCC3(CC2)C(=O)N(CC(=O)NCC2CCCCC2)CN3c2ccccc2)c(OC)c1`, the inhibition stood at 5.13%.
Under `CNC(=O)Cc1ccc(C(=O)Nc2cccc(-c3csc(-c4nc5ccccc5[nH]4)c3)c2)cc1` stands -2.64%.
For `CCCC1N=C(N)N=C(N)N1c1ccc(C)c(C)c1` (stereo not given) the value was -0.66%; for `CC(C)CCN1CCCN(Cc2ccc(C(=O)Nc3ccc(C(C)(C)C)cc3)cc2)CC1`, 2.66%.
Consider `O=C(NC(=O)c1ccccc1O)c1ccccc1O`, for which the inhibition is -0.08%.
Under `COc1ccc(CNC2CCN(C)CC2)cc1-c1ccc(S(=O)(=O)NCc2ccccc2)cc1` stands 3.88%; under `O=C(Nc1cccc(C(F)(F)F)c1)c1cccc(S(=O)(=O)NCC2CCCN(Cc3ccccc3)C2)c1` (stereo not given), 1.71%; under `COc1cc(Nc2ccc3cc(S(=O)(=O)N4CCCCC4C)ccc3n2)cc(OC)c1OC` (stereo not given), 6.4%.
On to `CN1CCN(CC(=O)Nc2cccc(-c3ccc(-c4nc5cc(C(F)(F)F)ccc5[nH]4)cc3)c2)CC1`, for which the inhibition stood at 0.96%.
Under `CC(C)C[C@H](NC(=O)c1ccc(OCCN2CCOCC2)cc1)C(=O)N[C@H](/C=N/N1CCN(C)C1=O)CCc1ccccc1` stands 3.09%.
